Whole data set: some 140,000 sequences, median “enrichment ratio after two sorts for PhoP signalling” near 0, cut for the highest 2% near 11. Shown is part of a subset that was picked to be rich in the highest values.
B1: PhoQ; a variant is named by its letters at X, in order, P23837 (parent)
chain: MKKLLRLFFPLSLRVRFLLATAAVVLVLSLAYGMVALIGYSVSFDKTTFRLLRGESNLFYTLAKWENNKLHVELPENIDKQSPTMTLIYDENGQLLWAQRDVPWLMKMIQPDWLKSNGFHEIEADVNDTSLLLSGDHSIQQQLQEVREDDDDAEMTHSVAVNVYPATSRMPKLTIVVVDTIPVELKSSYMVWSWFIYVLSANLLLVIPLLWVAAWWSLRPIEALAKEVRELEEHNRELLNPATTRELTSLVRNLNRLLKSERERYDKYRTTLTDLTHSLKTPLXXLQXXLRSLRSEKMSVSDAEPVMLEQISRISQQIGYYLHRASMRGGTLLSRELHPVAPLLDNLTSALNKVYQRKGVNISLDISPEISFVGEQNDFVEVMGNVLDNACKYCLEFVEISARQTDEHLYIVVEDDGPGIPLSKREVIFDRGQRVDTLRPGQGVGLAVAREITEQYEGKIVAGESMLGGARMEVIFGRQHSAPKDE

Variants of: B1
Assay: enrichment ratio after two sorts for PhoP signalling (ratio (wild type AVST 3.29)); higher = more functional
Conditions: with PhoP (E. coli)

| Variant | enrichment ratio |
| --- | --- |
| DRIT | ≤ 0.25 |
| DNWQ | ≤ 0.25 |
| SKIV | 4.99 |
| MKCF | ≤ 0.25 |
| SKHF | ≤ 0.25 |
| SKCV | 12.3 |
| SKFW | ≤ 0.25 |
| SKCF | 13.8 |
| IRSK | ≤ 0.25 |
| GTMP | ≤ 0.25 |
| NADQ | ≤ 0.25 |
| RGYQ | ≤ 0.25 |
| NGYQ | ≤ 0.25 |
| KSYQ | ≤ 0.25 |
| FFYQ | ≤ 0.25 |
| QPYQ | ≤ 0.25 |
| QGYQ | 13.9 |
| STYQ | ≤ 0.25 |
| TTYQ | 11.4 |
| QTYQ | 4.58 |
| QEYQ | 30.4 |
| TGYQ | 15.9 |
| YTYQ | ≤ 0.25 |
| DEAF | ≤ 0.25 |

| Variant | enrichment ratio |
| --- | --- |
| WEER | ≤ 0.25 |
| ADHC | ≤ 0.25 |
| NYMN | ≤ 0.25 |
| WKDT | ≤ 0.25 |
| EGGF | ≤ 0.25 |
| WIPQ | ≤ 0.25 |
| IQYQ | ≤ 0.25 |
| TQYQ | 27.1 |
| TQYD | 3.43 |
| TGDI | ≤ 0.25 |
| WKRD | ≤ 0.25 |
| KGIQ | ≤ 0.25 |
| PVAA | ≤ 0.25 |
| NVAG | ≤ 0.25 |
| FVAA | ≤ 0.25 |
| TVAN | 16.9 |
| FVAT | ≤ 0.25 |
| TVAT | 16.8 |
| SPAN | ≤ 0.25 |
| NVAT | ≤ 0.25 |
| NVAN | ≤ 0.25 |
| TVAA | 20.7 |
| PVAG | ≤ 0.25 |
| TVAG | 17.8 |

| Variant | enrichment ratio |
| --- | --- |
| RYVN | ≤ 0.25 |
| RYKH | ≤ 0.25 |
| MFLN | ≤ 0.25 |
| RRDC | ≤ 0.25 |
| MLNF | ≤ 0.25 |
| SHAN | ≤ 0.25 |
| NHAN | ≤ 0.25 |
| TVAS | 14.3 |
| FVAS | ≤ 0.25 |
| THAN | 13.2 |
| TVMT | 12.2 |
| KCMT | ≤ 0.25 |
| NVAS | ≤ 0.25 |
| PVMT | ≤ 0.25 |
| PEFN | ≤ 0.25 |
| PTTH | 1.43 |
| DIRA | ≤ 0.25 |
| HQWG | ≤ 0.25 |
| ADSS | ≤ 0.25 |
| NGSS | ≤ 0.25 |
| AGSK | 0.857 |
| AQSS | 11.7 |
| AHSS | ≤ 0.25 |
| ANSR | ≤ 0.25 |

| Variant | enrichment ratio |
| --- | --- |
| AKSS | 8.3 |
| AGSS | 11.2 |
| ANSS | 12.7 |
| LTKW | ≤ 0.25 |
| FSPG | ≤ 0.25 |
| VPLL | ≤ 0.25 |
| NLEV | ≤ 0.25 |
| EVYR | ≤ 0.25 |
| QKGY | ≤ 0.25 |
| RGYC | ≤ 0.25 |
| TGYC | 13.2 |
| TAYC | 11.3 |
| KAYC | ≤ 0.25 |
| QTYC | 0.887 |
| YAYC | ≤ 0.25 |
| QGYC | 13.7 |
| NGYC | ≤ 0.25 |
| FFYC | ≤ 0.25 |
| KTHY | ≤ 0.25 |
| GMIR | 1.56 |
| TGTT | 11.2 |
| NPLD | ≤ 0.25 |
| SLDR | ≤ 0.25 |
| TAGG | 3.74 |

| Variant | enrichment ratio |
| --- | --- |
| VTSS | ≤ 0.25 |
| YGPF | ≤ 0.25 |
| MAMI | 8.98 |
| APML | ≤ 0.25 |
| ANML | 13 |
| NEML | 0.665 |
| AEML | 14.4 |
| AGML | 16.1 |
| YWML | ≤ 0.25 |
| TTML | 28.8 |
| QEML | ≤ 0.25 |
| PNML | ≤ 0.25 |
| WIML | ≤ 0.25 |
| NIML | 6.63 |
| HMSC | ≤ 0.25 |
| RRES | ≤ 0.25 |
| YPTI | ≤ 0.25 |
| IDRY | ≤ 0.25 |
| ACIL | 10.3 |
| ACRL | ≤ 0.25 |
| SQML | 4.5 |
| AQML | 24.2 |
| NHML | ≤ 0.25 |
| ADML | 21.8 |

| Variant | enrichment ratio |
| --- | --- |
| THML | 12.8 |
| WQML | ≤ 0.25 |
| YHML | ≤ 0.25 |
| AKML | 9.72 |
| FDML | ≤ 0.25 |
| ACML | 17.8 |
| LQYI | ≤ 0.25 |
| LLQA | ≤ 0.25 |
| YWKI | ≤ 0.25 |
| RIIT | ≤ 0.25 |
| VAHN | ≤ 0.25 |
| PEIM | ≤ 0.25 |
| VACQ | ≤ 0.25 |
| AWDP | ≤ 0.25 |
| AYET | ≤ 0.25 |
| GVGM | ≤ 0.25 |
| RTSP | ≤ 0.25 |
| PEMC | ≤ 0.25 |
| IARY | ≤ 0.25 |
| ATML | 11.3 |
| YAML | 8.51 |
| AIML | 21.2 |
| IAML | 4.62 |
| AHML | 4.34 |

| Variant | enrichment ratio |
| --- | --- |
| EQML | ≤ 0.25 |
| TQML | 22.5 |
| VHML | ≤ 0.25 |
| NQML | ≤ 0.25 |
| KKML | ≤ 0.25 |
| AAML | 14.7 |
| AYML | ≤ 0.25 |
| NGCN | ≤ 0.25 |
| YSQW | ≤ 0.25 |
| TCLD | ≤ 0.25 |
| PESS | ≤ 0.25 |
| GICK | 9.7 |
| GEWM | ≤ 0.25 |
| GTCM | 5.28 |
| GECM | 15.3 |
| GNCM | 11.7 |
| GAAM | ≤ 0.25 |
| GACM | 12.2 |
| GACK | ≤ 0.25 |
| GECK | ≤ 0.25 |
| RICM | ≤ 0.25 |
| GICM | 38.3 |
| GGCM | 9.15 |
| SFIL | ≤ 0.25 |

| Variant | enrichment ratio |
| --- | --- |
| GTSW | ≤ 0.25 |
| QVGM | 0.458 |
| TTQP | ≤ 0.25 |
| LWAS | ≤ 0.25 |
| DYTN | ≤ 0.25 |
| HRCM | ≤ 0.25 |
| KMCM | ≤ 0.25 |
| KRCM | ≤ 0.25 |
| TRCM | 12.4 |
| GMCK | ≤ 0.25 |
| GMCM | 22 |
| EYMP | ≤ 0.25 |
| MHHS | ≤ 0.25 |
| YVFC | ≤ 0.25 |
| GPTW | ≤ 0.25 |
| RAKA | ≤ 0.25 |
| TGTI | 13.2 |
| KSTI | ≤ 0.25 |
| AGTH | 5.3 |
| RGTI | ≤ 0.25 |
| AGTI | 16.7 |
| AGTK | ≤ 0.25 |
| QIMM | ≤ 0.25 |
| SDFW | ≤ 0.25 |

| Variant | enrichment ratio |
| --- | --- |
| QQHA | ≤ 0.25 |
| GQMD | ≤ 0.25 |
| YKAP | ≤ 0.25 |
| KLPM | ≤ 0.25 |
| FVPN | ≤ 0.25 |
| AQQN | ≤ 0.25 |
| AQAA | 12.7 |
| AQAN | 18.7 |
| AKAN | ≤ 0.25 |
| AQAS | 18.6 |
| ATAN | 29.1 |
| ATMN | ≤ 0.25 |
| AKAS | 9.64 |
| YTAN | ≤ 0.25 |
| AKAA | 4.65 |
| WQAS | ≤ 0.25 |
| IQAA | ≤ 0.25 |
| AYFR | ≤ 0.25 |
| WMYW | ≤ 0.25 |
| IMAW | ≤ 0.25 |
| RNGP | ≤ 0.25 |
| PWQL | 0.791 |
| DNHF | ≤ 0.25 |
| TNNI | 3.41 |

| Variant | enrichment ratio |
| --- | --- |
| MAGS | 17.7 |
| MAGF | 14.5 |
| MAGD | ≤ 0.25 |
| MAVK | ≤ 0.25 |
| KAGF | ≤ 0.25 |
| NAGF | ≤ 0.25 |
| AHRA | ≤ 0.25 |
| CFDS | ≤ 0.25 |
| MCPV | ≤ 0.25 |
| DLEL | ≤ 0.25 |
| LYPG | ≤ 0.25 |
| ASCH | 13.6 |
| KSMH | ≤ 0.25 |
| ASCF | 9.91 |
| ASVH | 8.62 |
| ASTH | 6.74 |
| ASMH | 16.5 |
| KDVM | ≤ 0.25 |
| DIWH | ≤ 0.25 |
| RDYH | ≤ 0.25 |
| KKLQ | ≤ 0.25 |
| YHEH | ≤ 0.25 |
| RDFI | ≤ 0.25 |
| LNYT | ≤ 0.25 |

| Variant | enrichment ratio |
| --- | --- |
| MVFE | ≤ 0.25 |
| LEYT | 11.9 |
| QGFQ | 13.4 |
| QRYT | ≤ 0.25 |
| MVFQ | 13.2 |
| QGFE | ≤ 0.25 |
| STYT | 0.437 |
| MVHP | 0.338 |
| LTYT | ≤ 0.25 |
| FFFQ | ≤ 0.25 |
| QEYT | 20.9 |
| PAIE | ≤ 0.25 |
| FSRF | ≤ 0.25 |
| SYCE | 2.48 |
| VEGN | ≤ 0.25 |
| RAVD | ≤ 0.25 |
| VDID | ≤ 0.25 |
| QGYK | 0.706 |
| FFWS | ≤ 0.25 |
| QGCS | ≤ 0.25 |
| QGCK | ≤ 0.25 |
| FFGG | ≤ 0.25 |
| QGYI | 17.5 |
| FQWS | ≤ 0.25 |

| Variant | enrichment ratio |
| --- | --- |
| TPGG | ≤ 0.25 |
| QGCI | 19.5 |
| QGWS | 20.8 |
| QGGG | 17.7 |
| QGYV | 11.2 |
| NSEV | ≤ 0.25 |
| GKAT | ≤ 0.25 |
| WHGN | ≤ 0.25 |
| NVPF | ≤ 0.25 |
| QRWS | ≤ 0.25 |
| MAFQ | 24.4 |
| QGWI | 22.5 |
| QGDS | ≤ 0.25 |
| QEWS | 13.4 |
| MAFE | 8.88 |
| QEYI | 13.9 |
| QGRA | ≤ 0.25 |
| QEFA | 0.476 |
| STYI | ≤ 0.25 |
| MEFQ | 3.08 |
| QPWS | ≤ 0.25 |
| RMEL | ≤ 0.25 |
| DLMW | ≤ 0.25 |
| PLYK | ≤ 0.25 |

| Variant | enrichment ratio |
| --- | --- |
| KDVS | ≤ 0.25 |
| RYGQ | ≤ 0.25 |
| QQYQ | ≤ 0.25 |
| NKEY | ≤ 0.25 |
| TTLW | ≤ 0.25 |
| VACH | ≤ 0.25 |
| ISIQ | ≤ 0.25 |
| FFWE | ≤ 0.25 |
| FFGS | ≤ 0.25 |
| FCWE | ≤ 0.25 |
| QPGS | ≤ 0.25 |
| QGGS | 14.5 |
| QGWE | 14.3 |
| FTRQ | ≤ 0.25 |
| DCTH | ≤ 0.25 |
| VFMI | ≤ 0.25 |
| SHFN | ≤ 0.25 |
| FRIN | ≤ 0.25 |

From a collection of fitness landscapes (doi:10.1126/science.1257360)
